High-throughput results from PubChem.
The list is not random: actives were taken first. Their share in the collection is about 3.9%.
HSP90 inh – HSP90 inhibitors, primary screen, cell lysate, luminescence; 290,000 compounds, 0.91% hits; Rabbit reticulocyte lysate, luciferase refolding luminescence, 3 h; inhibition, % at 5.6 µM; AID 1789, 2009;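 active = inhibition above the screen-wide mean plus 3 SD, computed separately per campaign, cut at about 16% in these data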;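 also: inhibitors lower the luminescence because luciferase stays unfolded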
TWEAK-Fn14 inh – inhibitors of TWEAK-Fn14 signaling, primary screen, luciferase reporter cells, uHTS; TWEAK-stimulated Fn14 reporter cells, luciferase luminescence, 8 h; inhibition, % at 10 µM; 360,000 compounds, 2% hits; in the data active = inhibition above about 50%
HIF-2a block – HIF-2a reporter inhibitors, primary screen, luminescence, 786-0 RCC cells; 786-0 RCC cells HIF-2a reporter, luciferase luminescence, overnight; inhibition, % at 18.8 µM; 360,000 compounds, 0.72% hits;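 active = inhibition of the luminescence signal of 40% or more relative to plate controls, in a single-dose primary screen at 18.75 µM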
C8 TRAIL sens – viability loss with TRAIL in NB7+C8 cells, primary screen, TRAIL sensitizer project, cell-based, ATPlite luminescence. inhibition (viability loss, TRAIL sensitization), % at 10 µM. 360,000 compounds, 1% hits;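 active = compounds causing at least 50% loss of cell viability in the single-dose screen, relative to plate controls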
aSyn 5UTR inh – MLPCN primary screen, SNCA 5' untranslated region; alpha-synuclein 5'UTR reporter, inhibitor activity; inhibition, % (tested at 7.5 µM); 300,000 compounds, 0.82% hits; AID 1813, 2009; in the data active = inhibition above about 60%;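 also: H4 neuroglioblastoma cells stably carrying SNCA 5'UTR luciferase fusion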
TROY signal inh – inhibitors of TROY-driven NF-kB signaling, primary screen, Q293 LMP1-TROYcd cells, NF-kB luciferase, uHTS; Q293 LMP1-TROYcd NF-kB luciferase reporter, 4 h; inhibition, % at 10 µM; 360,000 compounds, 0.98% hits;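 active = compounds whose plate-normalised and pattern-corrected inhibition of the luciferase reporter signal at the single screening dose is 50% or more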
Of the large screens only hits and unclear results are named; the others gave an inactive call.

Cc1ccc(-c2nn3nnnc3c3ccccc23)cc1C	none
CCCc1c(-c2ccc(F)cc2)ncn1Cc1ccccc1OC	none (no result: HSP90 inh, aSyn 5UTR inh)
CCOC(=O)c1c(CSc2ccc(CC)cc2)oc2ccc(O)c(CN(C)C)c12	aSyn 5UTR inh 66
c1coc(CN(Cc2ccco2)c2ncnc3c2oc2ccccc23)c1	TWEAK-Fn14 inh 66
C[C@H](O)CNC(=O)c1[nH]cnc1C(=O)N[C@@H](C)c1ccccc1	none (no result: HSP90 inh, aSyn 5UTR inh)
N#C/C(=C\c1ccc(O)c(O)c1)C(=O)c1ccc(O)c(O)c1	TWEAK-Fn14 inh 63 (no result: HSP90 inh, aSyn 5UTR inh)
O=C(OCc1nnc(-c2ccccc2)o1)c1ccc2ccccc2n1	TWEAK-Fn14 inh 79 (no result: TROY signal inh)
CC1CCN(C(=O)c2ccc(S(=O)(=O)Cc3ccccc3F)c([N+](=O)[O-])c2)CC1	TWEAK-Fn14 inh 63.4
COC(CNc1ncnc2sc(-c3ccccc3)cc12)OC	none
O=S(=O)(Nc1nc2ccccc2nc1Cl)c1cccc(C(F)(F)F)c1	none
O=[N+]([O-])c1cc(S(=O)(=O)N2CCCC2)ccc1N/N=C1/CCCc2ccccc21	TWEAK-Fn14 inh 64
CCC(=O)OC1(C(C)=O)CCC2C3CCC4=CC(=O)CCC4(C)C3CCC21C (stereo not drawn)	none (no result: HSP90 inh, aSyn 5UTR inh)
Oc1cccc2cc(Nc3ccccc3)cnc12	TWEAK-Fn14 inh 100.1 (no result: HSP90 inh, aSyn 5UTR inh)
CCc1ccc(NC(=O)c2cnc(N3CCN(c4ccccn4)CC3)c3ccccc23)cc1	TWEAK-Fn14 inh 101, TROY signal inh 60
COc1ncccc1-c1cc2nc(NCCNC(C)=O)n(C)c(=O)c2s1	none (no result: HSP90 inh, aSyn 5UTR inh)
NNC(=O)c1ccc(CSc2cccc3cccnc23)cc1	none
CN(c1ccccc1)S(=O)(=O)c1cccc(NC(=O)CCNC(=O)c2ccco2)c1	none (no result: HSP90 inh, aSyn 5UTR inh)
CC/C=C\[C@H](O)[C@H](O)C1=C(C)C(=O)[C@]2(O1)C(=O)N[C@@](OC)(C(=O)c1ccccc1)C2O (stereo partly drawn)	TWEAK-Fn14 inh 68.9
CCCCCCc1cc2cc(S(=O)(=O)c3ccc(F)cc3)c(=O)oc2cc1O	TROY signal inh 51
Cc1nnsc1C(=O)N/N=C/c1c(F)cccc1Cl	none
CN(C)c1ncnc2c1ncn2[C@H]1CN(Cc2ccc(-c3ccccc3)cc2)C[C@@H](CO)O1	none (no result: HSP90 inh, aSyn 5UTR inh)
O=C1N[C@@H](Cc2c[nH]c3ccccc23)COC(=O)[C@@H](Cc2ccc(F)cc2)CC/C=C/C[C@@H]1CC(=O)N(CCO)Cc1ccccc1	TWEAK-Fn14 inh 55 (no result: HSP90 inh, aSyn 5UTR inh)
COc1ccc(F)cc1CSc1nnnn1-c1ccc(O)cc1	none
C(C#CCCCCCCCCC[n+]1ccccc1)#CCCCCCCCCC[n+]1ccccc1	TWEAK-Fn14 inh 90, C8 TRAIL sens 91, aSyn 5UTR inh 73
COc1cc(OC)c2c(-c3cccc(-c4ccc(OC)c(OC)c4)c3)cc(=O)oc2c1	TWEAK-Fn14 inh 96.8 (no result: HSP90 inh, aSyn 5UTR inh)
COc1ccc(S(=O)(=O)N2CCOCC2)cc1NC(=O)CNC(=O)c1cccs1	none (no result: HSP90 inh, aSyn 5UTR inh)
CN(CCCn1ccc(NC(=O)OCc2ccccc2)nc1=O)CCc1ccccn1	none (no result: HSP90 inh, aSyn 5UTR inh)
CCC(C)(C)c1ccc(OCCCC[n+]2cccc(C)c2)c(C(C)(C)CC)c1	TWEAK-Fn14 inh 76.9
CCCCCCCCC(c1nc2cc(C)c(C)cc2[nH]1)n1c(=O)c(-c2ccccc2Br)nc2ccccc21 (stereo not drawn)	none (no result: HSP90 inh, aSyn 5UTR inh)
COc1ccc(-c2nc3ccc(C)cn3c2Cc2ccccc2)cc1OC	none (no result: HSP90 inh, aSyn 5UTR inh)
COc1ccc2c(c1OC)C(=O)O[C@@H]2[C@H]1c2c(cc3c(c2OC)OCO3)CCN1C	none
O=C(CSc1nnc(NC(=O)c2ccccc2)s1)NCC1CCCO1 (stereo not drawn)	C8 TRAIL sens 56
CCCCN1C=CC(=C2C(=O)c3ccccc3C2=O)C=C1	HSP90 inh 83, TWEAK-Fn14 inh 99, HIF-2a block 89, C8 TRAIL sens 95, aSyn 5UTR inh 98, TROY signal inh 85
CCN1/C(=C/c2ccc3cccc(C)c3[n+]2CC)Sc2ccccc21	C8 TRAIL sens 61.2
CCCNC(=O)C1(C)CCN(CCS(=O)(=O)c2ccc(C)cc2)C1 (stereo not drawn)	none (no result: HSP90 inh, aSyn 5UTR inh)
Cc1ccc(N2C(=O)CC(NNc3nc4ccccc4s3)C2=O)cc1 (stereo not drawn)	none
O=C(NCCC1CCCCN1S(=O)(=O)c1ccc(Cl)cc1)C(=O)NCc1ccncc1 (stereo not drawn)	aSyn 5UTR inh 62 (no result: HSP90 inh)
Cc1ccc(CS(=O)(=O)c2ccc(C(=O)N3CCN(c4ccccn4)CC3)cc2[N+](=O)[O-])cc1	TWEAK-Fn14 inh 50.3
